Experimental data published in PubChem BioAssay (NCATS).
Unmarked numbers belong to inactive results. Records with an inconclusive call do not appear. A call without a number means that no potency is given here. Calls of active or inactive are those of the source. Unless noted, calls come from the whole dose curve; as a rule, active = well fitted curve in the direction sought with a large enough effect; inconclusive = small, poorly fitted or top-dose-only effect, or another doubt; inactive = no such curve, though single readings can be large; an effect the other way counts as inactive or inconclusive.

Columns and labels:
[1] = Cell Viability - Jurkat (AID 426;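 active = dose-dependent loss of cell ATP signal giving a full or clear fitted curve, ranked by lower potency value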;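 note: potency is the fitted concentration of half-maximal effect; cells exposed to compound for 40 hours at 37 °C before ATP read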); conditions: qHTS
Outline: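 Cytotoxicity taken as drop in cellular ATP (CellTiter-Glo luminescence, 20 min room temperature) after 40 hr, 37C treatment of 5000 Jurkat Clone E6-1 cells per well; concentration-response fitted with Hill equation for AC50.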

[2] = Cell Viability - HUV-EC-C (AID 542); conditions: HUV-EC-C endothelial cell viability, qHTS; series mostly up to 92.2 µM;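 note: cells exposed to compound for 40 hours; nearly all actives have a fitted effect of over 35% in size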; note: potency is the fitted concentration of half-maximal effect
Outline: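 CellTiter-Glo luminescence measured ATP loss in HUV-EC-C cells (1000/well) after 40 hr compound exposure at 37 °C, in complete culture medium. Concentration-response data were Hill-fitted to give AC50.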

[3] = Cell Viability - H-4-II-E (AID 543); conditions: H-4-II-E rat hepatoma viability; series mostly up to 92.2 µM;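 note: cells exposed to compound for 40 hours; nearly all actives have a fitted effect of over 35% in size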; note: potency is the fitted concentration of half-maximal effect
Outline: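 CellTiter-Glo luminescence (intracellular ATP) measured after 40 h compound exposure at 37 °C in H-4-II-E rat hepatoma cells seeded at 1500/well. Values are AC50s fitted with the standard Hill equation.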

[4] = Cellular Toxicity (caspase-3) HUV-EC-C (AID 656); conditions: HUV-EC-C cells, caspase-3 activation (apoptosis), vehicle = 0, 100 µM tamoxifen = 100%; series mostly up to 92.2 µM
Outline: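 Concentration-dependent caspase 3/7 induction was assessed in HUV-EC-C cells exposed for 16 hours. Data scaled between DMSO and tamoxifen (100 uM) controls.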

[5] = Cellular Toxicity (caspase-3) BJ (AID 658); conditions: BJ fibroblasts, luminescence, normalized: DMSO 0%, staurosporine 100%; series mostly up to 91.7 µM
Outline: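 Plated BJ cells (1000/well) rested 5 hr, received compound for 16 hr at 37 °C, then Caspase-Glo 3/7 reagent for 1 hr at room temperature before luminescence reading.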

[6] = Cellular Toxicity (caspase-3) MRC-5 (AID 659); conditions: MRC-5 cells, luminescence, normalized: DMSO 0%, 10 µM staurosporine 100%; series mostly up to 91.7 µM
Outline: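 Apoptosis readout in MRC-5 cells: luciferase light generated after caspase 3/7 cleaves a peptide-aminoluciferin substrate, measured post 16 hr compound incubation at 37 °C.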

[7] = Cellular Toxicity (caspase-3) Mesangial (AID 660); conditions: mesangial cells; Potency: caspase-3 activation; series mostly up to 91.7 µM;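 note: combined caspase 3 and 7 activity read by Caspase-Glo luminescence; cells exposed to compound for 16 h before the caspase read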; note: potency is the fitted concentration of half-maximal effect
Outline: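 Caspase 3/7 activation measured by Caspase-Glo 3/7 luminescence (20 min, room temperature) following 16 h exposure of mesangial cells (1000/well); AC50 from Hill-equation fit, normalized to DMSO and 100 uM tamoxifen.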

[8] = Cellular Toxicity (caspase-3) Hek293 (AID 664); conditions: HEK293 caspase-3 activation, DMSO = 0%, 100 µM tamoxifen = 100%; at 92.2 µM (top of the series);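 note: cells exposed to compound for 16 h at 37 °C before readout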
Outline: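 Concentration-response qHTS: caspase 3/7 activation measured by luminescent aminoluciferin substrate cleavage after 16 h compound exposure of Hek 293 cells. AC50 from Hill equation, with DMSO as basal and 100 uM tamoxifen as 100%.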

[9] = Cellular Toxicity (caspase-3) N2a (AID 665); conditions: N2a cells, luminescence, normalized: DMSO 0%, 10 µM staurosporine 100%; series mostly up to 92.2 µM;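 note: compound exposure lasted 16 h at 37 °C before readout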
Outline: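 Caspase-3/7 activation measured as luminescence from Caspase-Glo reagent (1 h, room temperature) after 16 h compound exposure of mouse N2a cells. AC50 values from Hill-equation concentration-response, scaled between DMSO and 10 uM staurosporine.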

[10] = Cellular Toxicity (caspase-3) NIH 3T3 (AID 666); conditions: NIH 3T3 caspase-3 activation, apoptosis/toxicity, 0% DMSO, 100% is 100 µM tamoxifen; series mostly up to 92.2 µM;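 note: caspase signal read after 16 h compound exposure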
Outline: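 Caspase-Glo 3/7 luminescence reported caspase activation in 1000 NIH 3T3 cells/well after 16 h compound exposure at 37 C. DMSO set basal and 100 uM tamoxifen set 100% stimulation; concentration-response modeled with the Hill equation for AC50.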

[11] = Cell Viability - LYMP2-001 (AID 921); conditions: LYMP2-001 lymphoblastoid cell viability; series mostly up to 92.2 µM; note: nearly all actives have a fitted effect of over 70% in size; note: potency is the fitted concentration of half-maximal effect
Outline: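 A lymphoblastoid cell line of human origin was treated with library compounds across a concentration series for 24 hours, and viable cell number was estimated from ATP-driven luciferase light output. Hill modeling gave AC50.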

[12] = Cell Viability - LYMP1-002 - Assay at 16 hr (AID 948); conditions: LYMP1-002 lymphoblastoid cell viability; series mostly up to 92.2 µM; note: potency is the fitted concentration of half-maximal effect
Outline: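 In this qHTS, lymphoblastoid LYMP1-002 cells (human) receive compounds for 16 hr at 37 C. Viability is taken from CellTiter-Glo ATP luminescence, and AC50 derives from standard Hill fits.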

[13] = Cell Viability - LYMP1-003 - Assay at 24 hr (AID 963); conditions: LYMP1-003 lymphoblastoid cell viability; series mostly up to 92.2 µM; note: potency is the fitted concentration of half-maximal effect
Outline: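 Concentration-response qHTS: ATP loss measured by CellTiter-Glo luminescence after 24 h compound exposure at 37 C. Cells were LYMP1-003 human lymphoblastoid, 2500 per well. AC50 derived via standard Hill equation modeling.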

[14] = Cell Viability - LYMP1-003 - Assay at 40 hr (AID 964); conditions: LYMP1-003 lymphoblastoid viability; series mostly up to 92.2 µM; note: nearly all actives have a fitted effect of over 60% in size; note: potency is the fitted concentration of half-maximal effect
Outline: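 Viability is taken as cellular ATP, read by CellTiter-Glo luminescence after 40 h of compound exposure at 37 C. Cells: human lymphoblastoid line LYMP1-003 at 2500/well; AC50 values derived by Hill-equation fitting of concentration-response data.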

[15] = Cell Viability - LYMP2-003 (AID 965); conditions: LYMP2-003 lymphoblastoid cell viability; series mostly up to 92.2 µM;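 note: cells exposed to compounds for 24 h before reading; nearly all actives have a fitted effect of over 50% in size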; note: potency is the fitted concentration of half-maximal effect
Outline: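 qHTS, human lymphoblastoid line, 2500 cells/well, complete medium. 24 h drug, 37 C. ATP-based luminescent readout; Hill-fit AC50.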

[16] = Cell Viability - LYMP2-015 (AID 971); conditions: LYMP2-015 lymphoblastoid cell viability; series mostly up to 92.2 µM; note: nearly all actives have a fitted effect of over 55% in size; note: potency is the fitted concentration of half-maximal effect
Outline: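 Cytotoxicity readout: decrease in intracellular ATP (CellTiter-Glo luminescence) in 2500 LYMP2-015 lymphoblastoid cells/well after 24 h compound exposure at 37 C. Concentration-response data fitted with the standard Hill equation to give AC50.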

[17] = Cell Viability - LYMP2-019 (AID 973); conditions: LYMP2-019 lymphoblastoid cell line viability; series mostly up to 92.2 µM; note: nearly all actives have a fitted effect of over 55% in size; note: potency is the fitted concentration of half-maximal effect
Outline: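 AC50 values come from Hill-equation fits of luminescent intracellular ATP (CellTiter-Glo, 30 min, room temperature) following 24 h compound exposure at 37 C. Cells: LYMP2-019 lymphoblastoid line, 2500 per well, in complete culture medium.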

[18] = Cell Viability - LYMP2-016 (AID 984); conditions: LYMP2-016 lymphoblastoid cell viability, qHTS; series mostly up to 92.2 µM;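 note: cells exposed to compound for 24 hours at 37 °C; nearly all actives have a fitted effect of over 55% in size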; note: potency is the fitted concentration of half-maximal effect
Outline: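 Concentration-dependent ATP depletion measured in LYMP2-016 lymphoblastoid cells, 24 h, 37 C; luciferase-based luminescent detection; Hill-equation AC50.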

[19] = Cell Viability - LYMP2-018 (AID 985); conditions: LYMP2-018 lymphoblastoid cells, viability (qHTS); series mostly up to 92.2 µM; note: nearly all actives have a fitted effect of over 50% in size; note: potency is the fitted concentration of half-maximal effect
Outline: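 Viability read as CellTiter-Glo luminescence (cellular ATP) after 24 hr compound exposure at 37 C of 2500 LYMP2-018 lymphoblastoid cells/well, pre-plated 5 hr. Hill-equation modelling gave AC50.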

[20] = Cell Viability - SK-N-SH (AID 435; calls by dose curve; note: potency is the fitted concentration of half-maximal effect); conditions: SK-N-SH neuroblastoma cell viability qHTS
Outline: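 Human neuroblastoma line, 40 h exposure at 37 °C, ATP quantified via luciferase luminescence; DMSO and 100 uM tamoxifen define 0 and 100% inhibition for AC50 fitting.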

| SMILES | Potency [1] | Potency [2] | Potency [3] | outcome [4] | outcome [5] | outcome [6] | Potency [7] | caspase-3 activation [8] | outcome [9] | outcome [10] | Potency [11] | Potency [12] | Potency [13] | Potency [14] | Potency [15] | Potency [16] | Potency [17] | Potency [18] | Potency [19] | Potency [20] |
| --- | --- | --- | --- | --- | --- | --- | --- | --- | --- | --- | --- | --- | --- | --- | --- | --- | --- | --- | --- | --- |
| O=[N+]([O-])C(Br)Br | 24.4 µM (active) | inactive | 31.6 µM (active) | inactive | inactive | inactive | inactive | -9.23% | inactive | inactive | 7.94 µM (active) | inactive | inactive | inactive | 25.1 µM (active) | 10 µM (active) | 10 µM (active) | 15.8 µM (active) | 12.6 µM (active) | – |
| CC(=O)[O-].CC(=O)[O-].O.O.[Cd+2] | – | inactive | 2.51 µM (active) | inactive | inactive | inactive | inactive | 4.76% | inactive | inactive | – | inactive | inactive | – | inactive | 39.8 µM (active) | inactive | inactive | inactive | – |
| CC(C)CC(C)Nc1ccc(Nc2ccccc2)cc1 (stereo not given) | 64.1 µM (active) | 25.1 µM (active) | 50.1 µM (active) | inactive | inactive | inactive | inactive | 12.2% | inactive | – | 15.8 µM (active) | 50.1 µM (active) | 50.1 µM (active) | 31.6 µM (active) | 39.8 µM (active) | 39.8 µM (active) | 39.8 µM (active) | 50.1 µM (active) | 31.6 µM (active) | – |
| Cc1ccc(O)cc1C | > 92 µM | – | – | – | – | – | – | – | – | – | – | – | – | – | – | – | – | – | – | > 92 µM |
| [Cd+2].[Cl-].[Cl-] | – | inactive | 1.26 µM (active) | inactive | inactive | inactive | inactive | 1.43% | inactive | inactive | – | – | – | 15.8 µM (active) | inactive | 50.1 µM (active) | – | inactive | inactive | – |
| Nc1ccccc1C(=O)OCCc1ccccc1 | > 92 µM | inactive | inactive | inactive | inactive | inactive | inactive | -6.67% | inactive | – | inactive | inactive | inactive | inactive | inactive | inactive | inactive | inactive | inactive | > 92 µM |
| O=C(CCl)c1ccccc1 | 9.5 µM (active) | – | 15.8 µM (active) | inactive | inactive | inactive | inactive | -9.68% | inactive | inactive | 7.94 µM (active) | 79.4 µM (active) | inactive | – | 10 µM (active) | 7.94 µM (active) | 10 µM (active) | 10 µM (active) | 10 µM (active) | 15.4 µM (active) |
| OC(c1ccc(Cl)cc1)(c1ccc(Cl)cc1)C(Cl)(Cl)Cl | – | inactive | inactive | inactive | inactive | inactive | inactive | – | inactive | inactive | inactive | inactive | inactive | inactive | inactive | inactive | inactive | inactive | inactive | > 92 µM |
| ClC1=C(Cl)C2(Cl)C3C(Cl)C(Cl)CC3C1(Cl)C2(Cl)Cl (stereo not given) | 60.7 µM (active) | – | – | – | inactive | inactive | inactive | 204% (active) | – | inactive | inactive | – | inactive | – | – | inactive | inactive | inactive | inactive | – |
| N#CC(Cl)Cl | 6.52 µM (active) | inactive | inactive | inactive | – | – | inactive | 72.2% (active) | inactive | inactive | 10 µM (active) | inactive | inactive | inactive | inactive | 12.6 µM (active) | 15.8 µM (active) | 25.1 µM (active) | 12.6 µM (active) | > 92 µM |
| O=C(O)C1C(C(=O)O)C2(Cl)C(Cl)=C(Cl)C1(Cl)C2(Cl)Cl (stereo not given) | > 92 µM | inactive | inactive | inactive | inactive | inactive | inactive | 1.7% | inactive | inactive | inactive | inactive | inactive | inactive | inactive | inactive | inactive | inactive | inactive | > 92 µM |
| Clc1ccc(C(c2ccc(Cl)cc2)C(Cl)Cl)cc1 | – | inactive | – | – | inactive | inactive | 31.6 µM (active) | 127% (active) | – | inactive | inactive | – | – | 79.4 µM (active) | inactive | inactive | inactive | inactive | inactive | 43.5 µM (active) |
| O=[N+]([O-])c1ccccc1Cl | > 92 µM | – | – | – | – | – | – | – | – | – | – | – | – | – | – | – | – | – | – | > 92 µM |
| C[C@@H]1CC[C@@]2(OC1)O[C@H]1[C@@H](O)[C@H]3[C@@H]4CC[C@H]5C[C@@H](O[C@@H]6O[C@H](CO)[C@H](O[C@@H]7O[C@H](CO)[C@@H](O)[C@H](O[C@@H]8OC[C@@H](O)[C@H](O)[C@H]8O)[C@H]7O[C@@H]7O[C@H](CO)[C@@H](O)[C@H](O[C@@H]8O[C@H](CO)[C@@H](O)[C@H](O)[C@H]8O)[C@H]7O)[C@H](O)[C@H]6O)[C@H](O)C[C@]5(C)[C@H]4CC[C@]3(C)[C@H]1[C@@H]2C | 0.573 µM (active) | 25.1 µM (active) | 20 µM (active) | inactive | inactive | inactive | inactive | -8.63% | inactive | inactive | 10 µM (active) | 10 µM (active) | 7.94 µM (active) | 7.94 µM (active) | 20 µM (active) | 15.8 µM (active) | 12.6 µM (active) | 25.1 µM (active) | 25.1 µM (active) | 28.5 µM (active) |
